# In the supplement of paper PMC9950053:
# Structures can show the parent of a compound that is named as a salt.
# Tested on: Danio rerio larvae (5 dpf)
# Assay: combined upward orientation toward moving lines (periods 7-14) minus DMSO control (percentage points); higher = more orientation with moving lines than DMSO larvae
# Details: 10 µM; exposure time: 3 h pre-incubation + 3 h imaging
# Description: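 Wild-type 5 dpf zebrafish larvae (n=48 per drug, 96-well plates, 28.5 °C) were exposed to Tocris FDA-approved library compounds at 10 µM (0.1% DMSO) for 3 h before and 3 h during imaging. Images were taken every 6 s during visual and acoustic stimuli, and larvae were tracked with Z-LaP Tracker. Each measure is the treated-group mean minus the DMSO control mean (n=844), in percentage points. This mapping covers compounds with 5-character plate codes.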
row,SMILES,combined upward orientation toward moving lines
1,COc1ccc(C(CN(C)C)C2(O)CCCCC2)cc1 (stereo unspecified) [Venlafaxine hydrochloride],0.349
